Results filed as inconclusive are left out. Entries that show only a call come without a potency. Values without a mark were called inactive. The source made the active and inactive calls. Calls follow the shape of the dose curve; as a rule, active = well fitted curve in the direction sought with a large enough effect; inconclusive = small, poorly fitted or top-dose-only effect, or another doubt; inactive = no such curve, though single readings can be large; an effect the other way counts as inactive or inconclusive.
What was measured:
HaCat [1] = assay: Cytotoxic Profiling of Annotated Libraries Using Quantitative High-Throughput Screening (AID 1296008); settings: Five cell lines viability, CellTiter-Glo ATP luminescence, 48-72 h; max response: hits give low values; also: nearly all actives have a fitted effect of over 60% in size; also: potency is read from the fitted curve at half-maximal effect
Procedure, shortened: (§1)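 Cells exposed to compounds for 48 or 72 hr at 37 degrees Celsius. Viability read as ATP-coupled luminescence with CellTiter-Glo after 10 min at room temperature.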

KB-3-1 = assay: as above; settings: Five cell lines viability, CellTiter-Glo ATP luminescence, 48-72 h; max response: hits give low values
Procedure, shortened: as §1

NIH3T3 [2] = assay: as above; settings: Five cell lines viability, CellTiter-Glo ATP luminescence, 48-72 h; max response: hits give low values
Procedure, shortened: as §1

C33A = assay: Primary qHTS to identify gynecologic anti-cancer compounds using libraries of approved drugs and bioactive compounds (AID 1345084); settings: Gynecologic cancer cell panel viability, ATPlite luminescence, 48 h; series mostly up to 57.5 µM; also: nearly all actives have a fitted effect of over 55% in size; also: potency is read from the fitted curve at half-maximal effect
Procedure, shortened: (§2)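 Cells, 1,000 per well, were allowed to settle for 16 h at 37 C before compound addition. Five concentrations were tested for 48 h, and viability was read by ATPlite luminescence after 15 min at room temperature.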

CAOV3 = assay: as above; settings: Gynecologic cancer cell panel viability, ATPlite luminescence, 48 h; series mostly up to 57.5 µM
Procedure, shortened: as §2

CASKI = assay: as above; settings: Gynecologic cancer cell panel viability, ATPlite luminescence, 48 h; series mostly up to 57.5 µM
Procedure, shortened: as §2

Es-2 = assay: as above; settings: Gynecologic cancer cell panel viability, ATPlite luminescence, 48 h; series mostly up to 57.5 µM
Procedure, shortened: as §2

HeLa = assay: as above; settings: Gynecologic cancer cell panel viability, ATPlite luminescence, 48 h; series mostly up to 57.5 µM
Procedure, shortened: as §2

Hek293T [3] = assay: as above; settings: Gynecologic cancer cell panel viability, ATPlite luminescence, 48 h, control line for the selectivity index; series mostly up to 57.5 µM
Procedure, shortened: as §2

JEG-3 = assay: as above; settings: Gynecologic cancer cell panel viability, ATPlite luminescence, 48 h; series mostly up to 57.5 µM
Procedure, shortened: as §2

NIH3T3 [4] = assay: qHTS assay to identify novel small-molecules to repurpose for Merkel cell carcinoma treatment (AID 1296009); settings: MCC and control cell lines, CellTiter-Glo viability, 72 h; at 44.8 µM (top of the series) unless noted; also: nearly all actives have a fitted effect of over 60% in size
Procedure, shortened: (§3)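 Cells were incubated with compound for 72 hr at 37 degree celsius before CellTiter-Glo addition. Luminescence was normalized with no-cell wells as full cytotoxicity and DMSO as baseline.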

OV90 = assay: Primary qHTS to identify gynecologic anti-cancer compounds using libraries of approved drugs and bioactive compounds (AID 1345084); settings: Gynecologic cancer cell panel viability, ATPlite luminescence, 48 h; series mostly up to 57.5 µM; also: nearly all actives have a fitted effect of over 55% in size; also: potency is read from the fitted curve at half-maximal effect
Procedure, shortened: as §2

HEK293T [5] = assay: qHTS assay to identify novel small-molecules to repurpose for Merkel cell carcinoma treatment (AID 1296009); settings: MCC and control cell lines, CellTiter-Glo viability, 72 h; at 44.8 µM (top of the series) unless noted; also: nearly all actives have a fitted effect of over 60% in size
Procedure, shortened: as §3

HACAT [6] = assay: as above; settings: MCC and control cell lines, CellTiter-Glo viability, 72 h; series mostly up to 44.8 µM
Procedure, shortened: as §3

SMILES: Cc1ccccc1C#Cc1ccc(CCC(=O)O)cc1
- max response (HaCat [1]): -15.6%
- max response (KB-3-1): -11.6%
- max response (NIH3T3 [2]): -10.2%
- Potency (C33A): inactive

SMILES: CC(C)=CCCC1(C)C=Cc2c(c(C)cc3c2[nH]c2ccccc23)O1 (configuration not stated)
- max response (HaCat [1]): 3.9%
- max response (KB-3-1): 6.53%
- max response (NIH3T3 [2]): -4.99%
- Potency (C33A): inactive
- Potency (CAOV3): inactive
- Potency (CASKI): inactive
- Potency (Es-2): inactive
- Potency (HeLa): inactive
- Potency (Hek293T [3]): inactive
- Potency (JEG-3): inactive

SMILES: CCOc1cc(CC(=O)NC(CC(C)C)c2ccccc2N2CCCCC2)ccc1C(=O)O (configuration not stated)
- max response (HaCat [1]): 3.59%
- max response (KB-3-1): -3.75%
- outcome (NIH3T3 [2]): inactive
- outcome (NIH3T3 [4]): inactive
- Potency (C33A): inactive
- Potency (CAOV3): inactive
- Potency (CASKI): inactive
- Potency (Es-2): inactive
- Potency (HeLa): inactive
- Potency (Hek293T [3]): inactive
- Potency (JEG-3): inactive
- Potency (OV90): inactive

SMILES: COC(=O)CC(O)CC(O)/C=C/c1c(C)ccc2c1C(O)CC(C)C2 (configuration not stated)
- max response (HaCat [1]): -0.771%
- outcome (KB-3-1): inactive
- outcome (NIH3T3 [2]): inactive
- outcome (HEK293T [5]): inactive
- outcome (NIH3T3 [4]): inactive
- Potency (C33A): inactive
- Potency (CAOV3): inactive
- Potency (CASKI): inactive
- Potency (Es-2): inactive
- Potency (HeLa): inactive
- Potency (Hek293T [3]): inactive
- Potency (JEG-3): inactive
- Potency (OV90): inactive

SMILES: COc1cc2occc2c(O[C@@H]2O[C@H](CO)[C@@H](O)[C@H](O)[C@H]2O)c1CCC(=O)O
- max response (HaCat [1]): 2.4%
- outcome (KB-3-1): inactive
- max response (NIH3T3 [2]): 1.36%
- outcome (HEK293T [5]): inactive [at 17.4 µM]
- Potency (C33A): inactive
- Potency (CAOV3): inactive
- Potency (CASKI): inactive
- Potency (Es-2): inactive
- Potency (HeLa): inactive
- Potency (Hek293T [3]): inactive
- Potency (JEG-3): inactive
- Potency (OV90): inactive

SMILES: CC(=O)OC1CC2C3(C)CCC(OC(=O)CC(=O)O)C(C)(C)C3CCC2(C)C2(C)CCC(C3(C)CCC(=O)O3)C12 (configuration not stated)
- max response (HaCat [1]): 3.4%
- outcome (KB-3-1): inactive
- max response (NIH3T3 [2]): 2.16%
- outcome (HEK293T [5]): inactive [at 17.4 µM]
- Potency (C33A): inactive
- Potency (CAOV3): inactive
- Potency (CASKI): inactive
- Potency (Es-2): inactive
- Potency (HeLa): inactive
- Potency (Hek293T [3]): inactive
- Potency (JEG-3): inactive
- Potency (OV90): inactive

SMILES: COC(=O)c1cc(OC)cc(OC)c1C(=O)c1c(OC)cc2c(c1O)C1CCCC(C)(O2)O1 (configuration not stated)
- max response (HaCat [1]): 3.65%
- outcome (KB-3-1): inactive
- outcome (NIH3T3 [2]): inactive
- outcome (NIH3T3 [4]): inactive [at 17.4 µM]
- Potency (C33A): inactive
- Potency (CASKI): inactive
- Potency (Es-2): inactive
- Potency (HeLa): inactive
- Potency (Hek293T [3]): inactive
- Potency (JEG-3): inactive
- Potency (OV90): inactive

SMILES: N#Cc1cc(F)cc(-c2nc(-c3ccccn3)no2)c1
- outcome (HaCat [1]): inactive
- max response (KB-3-1): -6.38%
- max response (NIH3T3 [2]): -10.9%
- Potency (HACAT [6]): inactive
- Potency (C33A): inactive
- Potency (CASKI): inactive
- Potency (Hek293T [3]): inactive

SMILES: CC(C)c1ccc(CO)cc1O[C@@H]1O[C@H](CO)[C@@H](O)[C@H](O)[C@H]1O
- max response (HaCat [1]): 1.11%
- outcome (KB-3-1): inactive
- outcome (NIH3T3 [2]): inactive
- outcome (HEK293T [5]): inactive
- outcome (NIH3T3 [4]): inactive
- Potency (C33A): inactive
- Potency (CAOV3): inactive
- Potency (CASKI): inactive
- Potency (Es-2): inactive
- Potency (HeLa): inactive
- Potency (Hek293T [3]): inactive
- Potency (JEG-3): inactive
- Potency (OV90): inactive

SMILES: C/C(=C\CCC(C)CCO)C(=O)OC1(C)CCC2C(C(=O)O)=COC(OC3OC(CO)C(O)C(O)C3O)C21 (configuration not stated)
- max response (HaCat [1]): -20.6%
- outcome (KB-3-1): inactive
- outcome (NIH3T3 [2]): inactive; activator
- outcome (HEK293T [5]): inactive [at 17.4 µM]
- outcome (NIH3T3 [4]): inactive; activator [at 17.4 µM]
- Potency (C33A): inactive
- Potency (CAOV3): inactive
- Potency (CASKI): inactive
- Potency (Es-2): inactive
- Potency (HeLa): inactive
- Potency (Hek293T [3]): inactive
- Potency (JEG-3): inactive
- Potency (OV90): inactive

SMILES: COc1c2c(c(CO)c3c1C(=O)OC3)OC1(C)CCC3(O)C(C)(C)OC(=O)CCC3(C)C1C2 (configuration not stated)
- max response (HaCat [1]): -24.1%
- outcome (KB-3-1): inactive
- max response (NIH3T3 [2]): -8.25%
- outcome (HEK293T [5]): inactive [at 17.4 µM]
- Potency (C33A): inactive
- Potency (CAOV3): inactive
- Potency (CASKI): inactive
- Potency (Es-2): inactive
- Potency (HeLa): inactive
- Potency (Hek293T [3]): inactive
- Potency (JEG-3): inactive
- Potency (OV90): inactive

SMILES: CC(C)c1cc(C(=O)N2CC[C@H](NC(=O)C3CC3)C2)n[nH]1
- outcome (HaCat [1]): inactive
- max response (KB-3-1): -1.18%
- max response (NIH3T3 [2]): -25.5%
- Potency (HACAT [6]): inactive
- Potency (CAOV3): inactive
- Potency (CASKI): inactive
- Potency (Es-2): inactive
- Potency (HeLa): inactive
- Potency (Hek293T [3]): inactive
- Potency (JEG-3): inactive
- Potency (OV90): inactive

SMILES: COc1cc(OC)c(/C=C/S(=O)(=O)Cc2ccc(OC)c(NCC(=O)O)c2)c(OC)c1
- outcome (HaCat [1]): inactive
- Potency (KB-3-1): 206 nM (active)
- Potency (NIH3T3 [2]): 146 nM (active)
- Potency (HACAT [6]): inactive
- Potency (Es-2): 316 nM (active)
- Potency (HeLa): 251 nM (active)
- Potency (JEG-3): 447 nM (active)

SMILES: CCN(CC)Cc1ccc(C(=O)N(CCc2ccccc2OC)[C@@H]2CCNC2)cc1
- max response (HaCat [1]): -4.71%
- Potency (KB-3-1): 3990 nM (active)
- Potency (NIH3T3 [2]): 2520 nM (active)
- Potency (C33A): inactive
- Potency (CAOV3): inactive
- Potency (CASKI): inactive
- Potency (Es-2): inactive
- Potency (HeLa): inactive
- Potency (Hek293T [3]): inactive
- Potency (JEG-3): inactive

— PubChem BioAssay (NCATS)
